Results taken from PubChem BioAssay (NCI).
Compounds without any hit were thinned out: in the full panel of roughly 83,000, 20% have a hit.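 Treatment: one concentration, 48 hours, 96-well format. Scoring: percent growth, with anything below 10 considered active.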 Active and inactive are the calls of the source.

Test system: A549/ATCC NSCLC
Test: NCI-60 one-dose screen, 48 h (100 = growth as untreated, 0 = no growth, -100 = all killed)
Details: 10 µM unless noted

| Structure (SMILES) | growth |
| --- | --- |
| COc1cc(NC(=O)CSc2nc3ccc(Cl)cc3c(=O)n2-c2ccc(F)cc2)cc(OC)c1OC | 83.8% (inactive) |
| Cc1ccc(C(=O)Nc2ccc(CN3CCN(C)CC3)c(C(F)(F)F)c2)cc1C#Cc1cnc(N)c2ccc(F)cc12 | -87.5% (active) |
| FC(F)(F)c1cccc(-c2[nH]ncc2-c2nnnn2-c2ccccc2)c1 | 41.8% (inactive) |
| COc1cc(CCNc2cnc3cc(N)cc(N)c3n2)cc(OC)c1 | 112% (inactive) |
| CCOC(=O)CNS(=O)(=O)CC(=O)c1ccccc1 | 116% (inactive) |
| O=C(Nc1ccc(Cl)cn1)C1(c2ccccc2)CCCCC1 | 110% (inactive) |
| Brc1c(-c2ccncc2)nc2n1CCS2 | 94.1% (inactive) |
| O=C(Nc1cccc(Cn2c(=O)[nH]c3ccc(Oc4ncccn4)cc3c2=O)c1)c1ccc(Cl)cc1 | 46.9% (inactive) |
| CC(=O)c1cc(Nc2cc(C)nc(N)n2)cc(C(C)=O)c1 | 116% (inactive) |
| O=C(Nc1cccc(Cn2c(=O)[nH]c3ccc(Oc4ncccn4)cc3c2=O)c1)c1cc(Cl)cc(Cl)c1 | 56% (inactive) |
| CC(C)(C)OC(=O)N1C/C(=C\c2ccccc2)C(=O)/C(=C/c2ccccc2)C1 | 92.7% (inactive) |
| Nc1cc(N)c2nc(-c3ccccc3)c(NCCc3ccc(Cl)c(Cl)c3)nc2c1 | -62.8% (active) |
| O=C(Nn1cnc2ccccc21)N1CCCC1 | 109% (inactive) |
| O=C(Nc1cccc(Cn2c(=O)[nH]c3ccc(Oc4ncccn4)cc3c2=O)c1)c1cccc(F)c1 | 70.2% (inactive) |
| O=C1NCCN1/N=C/c1c(Cl)nc2n1CCS2 | 113% (inactive) |
